# Data: the supplement of paper PMC6555819
# Assays:
# Assay in all cases: PBM binding z-score (relative to random genomic background probes); higher = stronger binding; sequences stand for … in GC…GCGATTGACAGCGTAGAATGAAGG
# [1] = system: PPARg:RXRa DBDmut IVT, anti-RXR (DBD mutation: RXRa K156A/R161A, NR concentration 270 nM, RXRa partner concentration 90 nM)
# Method in brief: (§1)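 Ligand-free nuclear receptor dimers were bound for 1 h to custom Agilent 4×180K protein-binding microarrays. Detection used antibodies against each partner (one per run). Binding z-scores rest on regression-normalized fluorescence, with random background probes as the reference.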
# [2] = system: PPARg:RXRa IVT, anti-PPARg (NR concentration 270 nM, RXRa partner concentration 90 nM)
# Method in brief: as §1
# [3] = system: PPARg DBDmut:RXRa IVT, anti-PPARg (DBD mutation: PPARg1 K132A/R137A, NR concentration 270 nM, RXRa partner concentration 90 nM)
# Method in brief: as §1
# [4] = system: PPARg DBDmut IVT, anti-PPARg (DBD mutation: PPARg1 K132A/R137A, NR concentration 270 nM)
# Method in brief: as §1
# [5] = system: PPARg homodimer (NR concentration 180 nM)
# Method in brief: as §1
# [6] = system: PXR:RXRa (NR concentration 270 nM, RXRa partner concentration 90 nM)
# Method in brief: as §1
# [7] = system: PXR homodimer (NR concentration 270 nM)
# Method in brief: as §1
# [8] = system: RARa:RXR (NR concentration 270 nM, RXRa partner concentration 90 nM)
# Method in brief: as §1
# [9] = system: RARa homodimer (NR concentration 270 nM)
# Method in brief: as §1
# [10] = system: RARb:RXRa (NR concentration 270 nM, RXRa partner concentration 90 nM)
# Method in brief: as §1
Sequence,PBM binding z-score [1],PBM binding z-score [2],PBM binding z-score [3],PBM binding z-score [4],PBM binding z-score [5],PBM binding z-score [6],PBM binding z-score [7],PBM binding z-score [8],PBM binding z-score [9],PBM binding z-score [10]
AGAATGAGGTTATACGTAGATCAGGGCAGAAAGT,4.01,2.15,0.485,0.402,0.774,1.45,1.34,1.82,0.705,1.51
AGAATGAGGTTATACGTAGATCAGGAAAGAAAGT,4.05,2.36,1.21,0.76,0.606,1.23,0.488,1.71,0.559,1.37
ACTATTAGTTGACTTAGGGCAACCGCTACGACGC,-0.144,0.703,0.862,0.674,0.236,0.0683,-0.0423,0.605,0.391,0.745
ATCGAAAGGTCGTGAGGTGAGTATACAGAAAGGC,-0.0528,2.47,1.08,1.25,2.77,3.39,0.278,4.21,0.287,4.02
AGAATGAGGTTATACGTAGATCCGGGAAGAAAGT,3.81,2.11,0.942,0.253,0.53,0.73,0.508,1.02,0.0175,1.27
TCATATAGGTAAAAGGTGAAACTCGGTGTGGTAA,5.96,5.4,0.902,1.04,1.99,2.27,0.443,3.48,1.82,2.26
TCAGACAGGTGAAGGTAAATCAGGTACGCAGTCG,2.98,1.27,-0.386,0.474,1.11,0.994,0.51,1.26,0.658,1.4
GCTTACGGGTCAAGGGTTATAGCATGAATAGAAT,3.76,5.31,1.91,1.82,3.12,4.69,0.12,7.06,0.958,4.27
CGTCCAAGGTCAGCAGCTCAGTGAAAGCGACGTG,2.5,2.27,-0.354,-0.261,1.96,2.16,-0.1,2.83,0.297,4.83
CTACCAAGGTGAACAAGGTAGTTGATTACTATTC,2.65,2.48,0.56,0.814,0.0631,0.0464,-0.0276,0.456,-0.151,1.53
GGAACGAGGGCAAGTTGATAACAGAGTTTGATGG,3.17,2.87,0.0927,0.0422,0.807,0.857,0.526,0.565,-0.181,2.38
ATGGAAAGGTCGACGAGGTGAGTATACACCGTTT,0.338,1.89,0.736,1.01,1.38,2.96,0.609,3.54,0.422,3.73
CCGACTGGGGCATAAGGTTACCACAAGCCAGCCC,2.87,3.09,-1.04,-1.03,0.364,0.223,-0.315,1.25,-0.43,1.73
TCTTATAGGTAAATGCTAGGTGAAAGTCCGATCT,3.93,2.62,1.31,1.13,1.1,0.946,0.588,1.4,1.65,0.769
CAAACTAGGTCACAGAGGTCAAAGTGCGTGCGTA,8.28,9.04,1.58,0.779,3.18,6.72,9.97,7.47,2.13,5.4
AGCATGAGGTTATTAAGATCAGGGAATTGCGGTC,0.439,0.818,0.518,-0.586,0.577,1.29,0.786,1.44,0.368,1.45
TGTCAAAGTTCAAACGTAACGTAAGTATCCACAC,0.502,4.09,1.75,1.83,2.5,5.07,4.65,3.8,1.09,4.99
CAGCCTAGGTCAGGGCCAGTGTAGGAGGAACGTT,1.13,1.58,-0.0989,-1.49,0.588,0.476,-0.524,1.01,-0.522,3.5
CGAACTAGGTCATTGACCGGACAGTGAATAGTAA,8.08,8.12,0.655,0.319,0.696,1.2,-0.102,1.93,0.169,3.61
CCTCGGAGGACAACAGGAGTTCAGAGCTGCCAGA,-0.298,-1,-2.34,-1.22,0.513,1.92,1.78,0.366,0.371,1.67
CTCGAAAGGTCGGTTGAGATGAGTATACGGATAA,-0.21,0.247,0.456,0.37,0.803,1.01,0.26,1.37,0.533,2.86
ATCTCTAGGTAAGACTCAGTTCAGTGAAGAACGC,1.86,0.996,1.18,1.16,1.11,1.04,1.31,0.197,0.948,0.386
ATCTCCAGGTAAGACTCAGTTCAGTGAAGAACGC,0.285,0.513,0.311,1.43,1.51,1.38,1.36,0.454,0.892,0.446
TCGATTAGGTTAGGGGCATTCAGAATGGCGTCGA,1.99,0.798,-0.691,0.33,1.07,0.603,0.447,0.692,0.352,1.57

Sequence,PBM binding z-score [1],PBM binding z-score [2],PBM binding z-score [3],PBM binding z-score [4],PBM binding z-score [5],PBM binding z-score [6],PBM binding z-score [7],PBM binding z-score [8],PBM binding z-score [9],PBM binding z-score [10]
ACTAGCAGGCCAAGGGTCACTGAAGATTAGTCCG,1.21,4.08,0.528,0.377,5.87,3.39,-0.283,4.86,0.818,3.76
GCGACTCGGGCATCAGCAGGTTACCATAACTTAA,0.301,-0.204,-0.845,-1.46,-0.774,-0.236,-0.725,0.133,-0.931,0.242
TCATATAGGTAAAAGTTGAAAGTCGGTGTGGTAA,4.15,3.58,0.876,1.75,1.63,0.929,0.491,1.56,1.48,1.04
CCCACTGGGGCAGAAAGGTTACCATACCATCCGG,2.2,3.8,-0.946,-0.994,1.02,0.703,-0.212,1.59,-0.0999,1.86
CTTCCAAGGTCATAGGAGGTCAGTGAAGACAGAT,3.59,4.67,1.93,1.31,4.55,6.93,4.92,6.14,3.57,5.42
GGAACGAGGGCAAAGTTGACAGCATCTGTCGACG,4.28,4.82,1.12,0.308,0.924,1.91,0.0135,2.66,-0.5,2.65
AATACAGGGTCATCGTAGGCCCGAGTACGCACAG,2.64,3.72,0.916,-0.158,1.25,3.92,0.581,4.7,0.922,4.23
CCTGCTAGGTCAATGGTCAGTTAAAGCAGCTCGC,4.28,3.9,-0.811,-0.609,1.46,0.845,-0.135,1.69,-0.34,3.95
GCTAACGGGTCAAAGGTTATAGCATGAATAGAAT,3.51,5.64,0.399,0.838,1.81,5.59,0.2,7.51,0.254,4.19
TCTTGTAGATCAATCAGGTTAAGAAAGCCTGAGT,1.98,0.808,1.29,0.885,-0.302,0.413,-0.0985,0.669,-0.252,0.281
AGAACGAGGGCACGCTGAGGTGATAGCAGAGTAG,4.07,4.06,1.26,0.179,0.573,0.989,-0.0676,1.66,-0.189,2.66
CGTCAAACTTCAAGGTAACGTAACAGAAAGCAGC,0.101,0.749,0.373,0.926,0.291,0.178,0.193,0.544,-0.134,0.507
CCAGACAGGTGAAAAGTAACTCAGTCTGGTACGC,1.47,0.789,-0.595,-0.539,0.332,-0.0943,-0.142,0.133,0.489,0.36
AGTCGAAGTTCATCTAGGTAACGTAAGATATGCT,0.32,2.06,0.625,0.713,1.04,3.3,2.97,1.67,0.799,3.05
CCGACTGGGGCGAAGGTTACCATACTCAGTACGA,1.13,2.83,-0.805,-0.462,0.137,0.261,-0.624,0.961,-0.33,0.726
TCATATAGGTAATACAGGTGAATGTCGGCATCTA,4.3,3.5,1.54,1.28,1.27,0.727,0.579,1.2,1.94,0.634
CCAACTGGGGCAAAGGTTACCATACTCAGTACGA,6.6,6.7,0.471,-0.285,1.54,2.39,0.017,4.34,0.873,2.65
AGTCAAAGTTCAGGACGAGGTATCGTAAAGCACG,-0.507,0.996,0.0216,0.419,1.39,2.32,1.4,2.06,0.462,4.09
GCTATTAGTTGAATGGGCAACCGAATGATTCTCG,0.75,-0.332,-0.684,0.178,-0.436,-0.587,-0.28,-0.707,0.153,-0.226
CCTAGTTGATCAGGAGGTCACACACCGGATATGA,0.771,2.22,0.83,0.641,4.38,4.62,1.79,5.02,2.57,3.46
GCGACTGGGGCAAAGCGGGTTACCATAAGGTTGG,4.18,3.67,-0.432,-0.894,-0.11,0.293,-0.451,0.625,-0.887,0.922
TCATATAGGTAAAGGTGAATGTCGAACGATATGA,3.9,4.33,0.991,1.7,1.02,0.695,0.181,1.46,0.501,1.87
GTACCAAGTTGAATAGGTCGTTGATGAGTAGGCG,-0.264,0.17,0.192,0.767,0.638,0.225,0.216,0.609,0.578,0.926
CGAACTAGGTCATTGACAGGTCAGTGAATAGTAA,8.05,7.99,2.07,0.617,3.26,3.56,0.482,5.11,0.887,4.25
